Most compounds without a hit are left out; they make up all but 14% or so of the library.
HCMV antiviral – qHTS Assay for inhibitors of the human cytomegalovirus (HCMV); HFF cells, HCMV-luciferase reporter, 72 h; hits give low values; activity change, negative = inhibition, % at 57.5 µM; 410,000 tested, 4.5% active; AID 1259415, 2018; in the data active = activity change below about -60%; inconclusive = no clear call, values can overlap the other calls; inactive = above about -39%
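Screen run at 2 compound doses on HFFs infected with reporter HCMV, MOI 1 PFU/cell. Luciferase activity from cell lysates at 72 h post infection gave inhibition relative to buffer-only and Salinomycin wells.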
Sm TGR block – qHTS Assay for the Inhibitors of Schistosoma Mansoni Peroxiredoxins; Schistosoma mansoni thioredoxin glutathione reductase (TGR), Q962Y6; purified TGR, DTNB reduction, TNB absorbance 405 nm; Potency, µM (doses to about 114 µM), usual class: inhibitors; 360,000 tested, 3% active; AID 485364, 2010; note: nearly all actives have a fitted effect of over 60% in size
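TGR 20 nM + NADPH 100 uM (dispensed conc.), cpd preinc 15 min RT; start with NADPH (500 uM addition) then DTNB (15 mM addition). Kinetic TNB absorbance, 405 nm filter. Four-parameter Hill fit across titration.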
FBPA Giardia inh – qHTS Assay for Inhibitors of Fructose-1,6-bisphosphate Aldolase from Giardia Lamblia | Potency, µM (highest dose often 59.6 µM), hits mostly inhibitors | purified Giardia FBPA | A8B2U2 | 290,000 tested, 0.71% active; note: nearly all actives have a fitted effect of over 55% in size
Target sequence (A8B2U2 whole entry, looked up): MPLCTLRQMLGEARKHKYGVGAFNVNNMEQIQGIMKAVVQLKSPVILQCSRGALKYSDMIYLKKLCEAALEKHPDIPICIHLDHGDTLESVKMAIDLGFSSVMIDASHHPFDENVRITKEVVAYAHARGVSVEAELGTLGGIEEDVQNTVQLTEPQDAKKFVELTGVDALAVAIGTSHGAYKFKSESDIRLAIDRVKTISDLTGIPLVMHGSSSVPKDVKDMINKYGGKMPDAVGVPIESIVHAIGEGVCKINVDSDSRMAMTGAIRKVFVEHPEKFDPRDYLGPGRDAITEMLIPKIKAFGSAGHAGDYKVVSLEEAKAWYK
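40 nM FBPA preincubated 10 min at RT with compound (up to 57.5 uM final), then substrate plus GAPDH/TPI/NAD/arsenate coupling and diaphorase/resazurin added. Fluorescence read after 20 min at RT, 525/598 nm.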
Pf growth 96h – Primary qHTS for delayed death inhibitors of the malarial parasite plastid, 96 hour incubation; P. falciparum luciferase reporter growth, 96 h; Potency, µM (doses to about 28.7 µM), actives largely listed as inhibitors; 320,000 tested, 6.9% active; AID 504834, 2011
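Erythrocytes infected with luciferase-expressing P. falciparum were dispensed at 2% hematocrit and 0.05% parasitemia (final), then incubated with compounds 96 hours at 37 C in 5% CO2. Luminescence after detection reagent addition reported growth.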
Pf growth 48h – Primary qHTS for delayed death inhibitors of the malarial parasite plastid, 48 hour incubation | P. falciparum luciferase growth in erythrocytes, 48 h | Potency, µM (doses to about 28.7 µM), actives largely listed as inhibitors | 310,000 tested, 5.9% active | AID 504832, 2011
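Luciferase-expressing P. falciparum in infected erythrocytes (2% hematocrit, 0.1% parasitemia final) in RPMI 1640/0.5% Albumax were exposed to compound for 48 hours at 37 C, 5% CO2; growth read as luminescence.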
Hits are given with their value; i = inactive; ? = inconclusive; nt = no result given; + = active, no number; [ ] = remark or other dose. Unless noted, calls come from the whole dose curve; as a rule, active = well fitted curve in the direction sought with a large enough effect; inconclusive = small, poorly fitted or top-dose-only effect, or another doubt; inactive = no such curve, though single readings can be large; an effect the other way counts as inactive or inconclusive.

SMILES	HCMV antiviral	Sm TGR block	FBPA Giardia inh	Pf growth 96h	Pf growth 48h
Cc1ccc(-c2cn(CCN)c(=O)cn2)cc1	i	nt	nt	nt	nt
Cc1ccc(/C=N/NC(=O)c2c(-c3ccccc3)noc2C)o1	?	i	i	i	i
CCN(CC)C(=O)C1CCCN(Cc2cccc(F)c2)C1 (stereo unspecified)	i	i[11.4 µM]	i	i	nt
CCCCn1c(SCC(=O)N2CCC(C)CC2)nc2ccsc2c1=O	?	i	i	i	12µM
CCCCc1nn2c(=O)cc(COC(=O)c3ccccc3NC(=O)c3cccs3)nc2s1	i	i	nt	nt	nt
O=C1N=C(N2CCN(Cc3ccccc3)CC2)S/C1=C/c1cccs1	i	i	i	?	?
COCc1c(C(=O)N2CCN(S(=O)(=O)c3ccccc3Cl)CC2)oc2ccccc12	i	i	nt	?	12µM
COc1ccc([C@@H]2[C@H](C(=O)N3CCCC3)CC(=O)N2C(=O)c2ccccc2)cc1	i	nt	nt	nt	nt
Fc1cccc(C[n+]2csc3ccccc32)c1	i	i	i	i	?
C/C=C/C(=O)N1CC2(CC(c3cccc(NC(=O)COc4ccc(Cl)cc4)c3)=NO2)C[C@@H]1C(N)=O (stereo partly specified)	i	i	i	5.2µM	13µM
Cc1cc(Cl)ccc1C(O)c1ncc(-c2ccc(C(F)(F)F)cc2)[nH]1 (stereo unspecified)	i	nt	nt	nt	nt
Cc1ccc(NC(=O)Cc2ccccc2Cl)cc1S(=O)(=O)N(C)C	i	i	i	?	i
COC(=O)Nc1ccc2c(c1)N(C(=O)CCN1CCOCC1)c1ccccc1S2	i	i	i	?	?
COc1cc(C(=O)N/N=C/c2sc(N3CCOCC3)nc2-c2ccccc2)cc(OC)c1OC	i	i	i	i	i
Cc1cc(C)cc(N2C(=O)CC(Sc3nnnn3-c3ccccc3)C2=O)c1 (stereo unspecified)	i	5µM	nt	i	i
Cc1cc(C)c(O)c(-c2cc(C(=O)Nc3ccc(S(=O)(=O)N4CCOCC4)cc3)[nH]n2)c1	-76	i	i	nt	5.9µM
Cc1nc2cc[nH]n2c(=O)c1CCc1ccccc1	i	nt	nt	nt	nt
CCS(=O)(=O)N1CCC2(CC1)OCCN2S(=O)(=O)c1ccc(C)cc1	i	i	nt	i	i
COc1ccc(C2=NN(S(C)(=O)=O)C(c3cccs3)C2)cc1 (stereo unspecified)	i	i	i	i	i
COc1cccc2sc(N3CCN(C(=O)CCS(=O)(=O)c4ccc(F)cc4)CC3)nc12	-88	i	nt	nt	nt
Cc1cc(=O)c(C(=O)N[C@@H](C(=O)N[C@@H]2C(=O)N3C(C(=O)O)=C(CSc4nnnn4C)CS[C@H]23)c2ccc(O)cc2)c[nH]1	nt	nt	nt	?	i
CCOC(=O)c1cc2c(OC)ccc(OC)c2n1CC(=O)c1ccccc1	i	i	i	?	?
CCCCCCSc1cccc(-c2nc3ccc(Cl)cn3c2NCc2ccccc2)c1	i	i	nt	?	7.38µM
CN1c2ccccc2-c2nc3ccccc3n2C1c1ccccn1 (stereo unspecified)	i	i	?	nt	9.3µM
COc1ccc(Cc2nnc(NC(=O)c3cccc([N+](=O)[O-])c3C)s2)cc1	i	i	i	0.47µM	i
SMILES	HCMV antiviral	Sm TGR block	FBPA Giardia inh	Pf growth 96h	Pf growth 48h
CN1CCn2cnc(C(=O)N3CCN(c4ccccc4)CC3)c2C1=O	i	nt	nt	nt	nt
Cc1ccccc1NC(=O)CSCc1cc(=O)n2ccsc2n1	i	i	nt	i	i
CC1Cc2ccccc2N1C(=O)CSc1nc2ccc(NC(=O)COc3ccccc3)cc2s1 (stereo unspecified)	i	i	nt	nt	nt
COc1ccc(C(=O)N2N=C(c3cccs3)CC2c2ccccc2O)cc1 (stereo unspecified)	i	i	nt	?	?
N#Cc1c(Cl)nsc1NN	-104	i	i	i	i
CCOc1ccc(S(=O)(=O)c2c(C(=O)c3ccc(C)cc3)cnc3cc4c(cc23)OCCO4)cc1	-62	i	i	?	?
CC(C)n1cnnc1SCC(=O)NC(=O)c1ccccc1	i	i	nt	i	i
C/C(=N/O)c1cccc(N2Cc3ccccc3C2)c1	i	22µM	i	?	13µM
CC1(C)N([O-])C(c2ccccc2)=C[N+](=O)C1(C)C	i	i	i	i	i
CCOC(=O)N1CCN(Cc2nc3cc(NC(=O)c4ccc(OC)cc4)ccc3n2C(C)C)CC1	i	i	nt	nt	nt
CCCC(=O)OCCNc1cc(SCc2ccco2)c2nonc2c1[N+](=O)[O-]	i	14µM	i	?	i
CCCC12CN3CC(C)(CN(C1)C3c1ccc(CC)cc1)C2=O (stereo unspecified)	i	i	nt	nt	nt
CC(CCc1ccccc1)NC(=O)C(=O)c1c[nH]c2ccccc12 (stereo unspecified)	i	i	nt	?	i
CC(C)c1ccc(NC2CCCN(C(=O)CCN3Cc4ccccc4C3=O)C2)cc1 (stereo unspecified)	i	i	nt	1.9µM	i
Cc1ccc(S(=O)(=O)N2[C@@H](c3ccc(Cl)cc3)C(C(=O)O)=CC[C@H]2c2ccc3c(c2)OCO3)cc1	i	i	nt	8.28µM	9.28µM
COc1ccc(-c2csc3ncnc(Cl)c23)cc1	i	i	i	i	1.3µM
CSc1cccc(NC(=O)CN2CCN(Cc3ccccc3C)S2(=O)=O)c1	?	i	nt	nt	nt
CCOC(=O)N1CCC(Nc2c(-c3ccc(C)c(C)c3)c(=O)c2=O)CC1	i	i	i	0.522µM	i
CCOC(=O)c1ccc2c(c1)n(CC)c(/C=C/N(C)c1ccccc1)[n+]2CC	-100	i	i	i	1.2µM
Cc1occc1-c1nnc(SCC(=O)NCC2CCCO2)n1C (stereo unspecified)	i	?	i	2.33µM	i
CC1=Nc2cc(Cl)ccc2Oc2ccccc21	i	i	?	2.08µM	i
CCc1nn(CC(=O)NCc2cccnc2)c(=O)c2cc3occc3n12	i	i	nt	10.4µM	i
CCOC(=O)C1=C(C)N=c2s/c(=C/c3ccc(OCC(=O)O)cc3)c(=O)n2C1c1ccc(OC)cc1OC (stereo unspecified)	i	i	i	1.17µM	0.465µM
O=C(NCc1nnc(SCC(=O)N2CCCC2)o1)c1c(F)cccc1Cl	i	i	i	i	i
Cc1ccc(C(=O)OCC(=O)Nc2ncc(Cl)cc2Cl)cc1NC(=O)c1ccco1	i	44.7µM	i	i	nt
COc1cccc(CNC(=O)c2ccc(CS(=O)Cc3ccc(Cl)cc3)o2)c1 (stereo unspecified)	i	i	nt	nt	nt

High-throughput results (PubChem BioAssay)
